# Test results: PMC5540273 (PLoS ONE, 2017)
# Tests used:
# Details in all cases: concentration: 1 μM, replicates: in singlicate; n = 1
# MAPKAPK5 = system: MAPKAPK5
# MARK1 = system: MARK1
# MARK2 = system: MARK2
# MARK3 = system: MARK3
# MARK4 = system: MARK4
# MAST1 = system: MAST1
# MEK1 = system: T1, MEK1
# T1 construct: gene MAP2K1
# MEK2 = system: T2, MEK2
# T2 construct: gene MAP2K2
# MEK3 = system: T3, MEK3
# T3 construct: gene MAP2K3
# MEK4 = system: T4, MEK4
# T4 construct: gene MAP2K4
# 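Also: KINOMEscan kinase panel screen.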
Compound,%Inh (MAPKAPK5) [%],%Inh (MARK1) [%],%Inh (MARK2) [%],%Inh (MARK3) [%],%Inh (MARK4) [%],%Inh (MAST1) [%],%Inh (MEK1) [%],%Inh (MEK2) [%],%Inh (MEK3) [%],%Inh (MEK4) [%]
CC(C)c1nc(-c2ccc(F)c(NS(=O)(=O)c3c(F)cccc3F)c2)c(-c2ccnc(Nc3ccc(N4CCOCC4)nc3)n2)s1 [GSK1804250],0,0,15,0,16,0,17,27,19,100
COc1cc(Nc2nccc(N3CCC(NS(=O)(=O)c4ccc(NC(C)=O)cc4)CC3)n2)cc(OC)c1OC [GSK1379825],0,14,1,0,15,13,0,0,6,14
CN1CCN(Cc2ccc(NC(=O)Nc3ccc(N(C)c4ccnc(Nc5ccc(CS(C)(=O)=O)cc5)n4)cc3)cc2)CC1.Cl [GW827654],13,32,60,61,31,32,1,25,74,86
CC(C)NCC(Cc1ccccc1)NC(=O)c1cc(Br)c(-c2ccnc3[nH]ccc23)s1.Cl.Cl (stereo not drawn) [GSK1383281],0,11,31,60,0,0,0,0,87,39
N#CC1(c2cccc(C(=O)Nc3cccc(Oc4ccc5nc(NC(=O)C6CC6)sc5n4)c3)c2)CC1,0,0,0,0,0,0,18,19,11,0
O=C1NC(=O)C(c2ccccc2Cl)=C1Nc1cccc(Cl)c1 [SB-342409],0,0,0,2,0,0,2,5,0,0
Nc1cccc(-c2ccc3c(N)n[nH]c3c2)c1 [GSK2193613],0,0,0,0,0,0,53,39,0,12
Cn1cc(-c2ccc3c(c2)CCN3C(=O)Cc2cc(F)cc(C(F)(F)F)c2)c2c(N)ncnc21 [GSK2635225],0,0,9,0,2,0,0,0,0,29
CN(C)CCNS(=O)(=O)c1ccc(-c2ccnc3[nH]ccc23)cc1 [GSK977620],0,8,31,13,2,0,0,0,10,19
NCCC(NC(=O)c1cc(Br)c(-c2ccnc3[nH]ccc23)s1)c1ccccc1.O=C(O)C(F)(F)F.O=C(O)C(F)(F)F (stereo not drawn) [GSK1307810],0,7,26,0,11,15,0,0,93.7,52
CNc1nccc(-c2ccc3c(N)n[nH]c3c2)n1 [GSK2206003],0,0,25,0,0,0,0,5,34,22
O=C(O)C(F)(F)F.O=c1[nH]ccc2nc(N[C@@H]3CCNC3)nc(Nc3cc(Cl)cc(Cl)c3)c12 [GSK2188764],47,52,87,85,41,28,79,84,88,72
COc1cccc(CC(=O)N2CCc3cc(-c4cn(C)c5ncnc(N)c45)ccc32)c1 [GSK2608899],0,0,0,7,0,0,39,0,0,53
Cn1cc(-c2cnc(N)c3c(-c4ccc5c(c4)CCN5C(=O)Cc4ccccc4)csc23)cn1 [GSK2593074],0,0,5,0,9,25,36,23,23,56
CCn1cnc2c(NCc3ccccc3)ncnc21 [SKF-96418],0,3,0,27,14,67,20,37,40,23
COC(=O)Nc1nc2cc(Oc3ccc(NC(=O)Nc4cccc(SC)c4)cc3)ccc2[nH]1.Cl [GW697999],0,0,0,0,9,14,0,0,0,12
O=C(Nc1n[nH]c2nc(-c3ccccc3O)ccc12)C1CC1 [SB-711880],0,0,43,0,0,31,5,25,40,34
COc1ccc(NC(=O)c2ccoc2)cc1-c1ccc(C(=O)NCC2CC2)cc1 [GW810437],0,17,0,47,18,56,13,24,36,0
Cc1ccc(O)cc1Nc1ccnc2cc(-c3ccc(CN4CCCCC4)o3)ccc12 [GW557777],0,8,8,0,0,0,17,30,2,0
CN(c1ccc2c(c1)nc(NCc1ccccc1)n2C)c1ccnc(Nc2ccc(CS(C)(=O)=O)cc2)n1.Cl [GW811603],0,30,0,0,5,31,0,0,51,34
CCNC(=O)/C=C/c1n[nH]c2cc(Sc3ccccc3C(=O)NC)ccc12,18,0,34,0,3,0,17,18,14,0
CN(C)c1ncnc2nc[nH]c12 [SKF-31736],0,0,9,23,9,49,28,46,54,8

Compound,%Inh (MAPKAPK5) [%],%Inh (MARK1) [%],%Inh (MARK2) [%],%Inh (MARK3) [%],%Inh (MARK4) [%],%Inh (MAST1) [%],%Inh (MEK1) [%],%Inh (MEK2) [%],%Inh (MEK3) [%],%Inh (MEK4) [%]
O=C(Nc1n[nH]c2nc(-c3cccc(O)c3)ccc12)C1CC1 [SB-711805],3,31,30,0,0,42,10,10,41,12
Cc1cc(-c2c(-c3ccc(F)cc3)ncn2CCCN2CCOCC2)nc(N)n1 [SB-222517],0,23,0,0,32,14,21,47,23,26
Cc1ccc(NC(=O)c2ccnc(N3CCCCC3)c2)cc1-c1ccc(C(=O)NCC2CC2)cc1 [GW775610],5,0,14,0,2,37,4,0,45,0
COc1cccc(NC(=O)NCCNc2ccnc(Nc3ccc(F)cc3)n2)c1 [GSK1379879],0,0,0,0,5,0,19,0,10,5
CSc1ccc(NC2=C(c3ccc(Cl)cc3)C(=O)NC2=O)cc1 [SB-317658],0,3,0,28,21,23,3,6,0,0
COc1cc(Nc2nccc(N3CCC(NC(=O)Nc4ccc5c(c4)OCO5)C3)n2)cc(OC)c1OC (stereo not drawn) [GSK1379766],0,4,0,0,1,0,0,0,2,8
Cc1ccccc1CC(=O)N1CCc2cc(-c3cn(C)c4ncnc(N)c34)ccc21 [GSK2603346],0,0,0,0,0,0,0,0,1,27
c1ccc(Oc2ccc(Nc3ccnc4cc(-c5ccc(CN6CCCCC6)o5)ccc34)cc2)nc1 [GW567143],0,0,0,0,5,0,95.3,97.1,0,0
O=C(Nc1n[nH]c2nc(-c3ccccc3)ccc12)C1CC1 [SB-708999],0,0,0,0,8,22,6,0,0,0
Cl.Cl.NC(CNC(=O)c1cc(Br)c(-c2ccnc3[nH]ccc23)s1)c1ccccc1 (stereo not drawn) [GSK1322949],0,0,22,0,0,29,0,0,74,57
Fc1cc(Cl)ccc1Nc1ccnc2cc(-c3ccc(CN4CCOCC4)o3)ccc12 [GW560109],0,0,0,2,0,3,0,38,0,31
Fc1cc(Cl)ccc1Nc1ccnc2cc(-c3ccc(CN4CCSCC4)o3)ccc12 [GW560106],0,5,0,0,21,34,53,35,0,3
CN(c1ccc(NC(=O)N2CCN(CCCN3CCOCC3)CC2)cc1)c1ccnc(Nc2ccc(CS(C)(=O)=O)cc2)n1.Cl [GW830899],0,0,1,1,30,0,0,23,0,0
Cc1cccc(Nc2nc(N[C@H]3CCCC[C@H]3N)ncc2C(N)=O)c1.Cl [GSK986310],0,5,37,0,13,0,8,19,88,69
COC(=O)Nc1nc2ccc(Oc3ccc(NC(=O)Nc4cc(C(F)(F)F)ccc4F)cc3)cc2[nH]1.Cl [GW654607],0,0,0,0,0,0,0,0,0,15
CN(c1ccc(F)c(NC(=O)c2cccc(OC(C)(C)C#N)c2Cl)c1)c1ccc2nc(NC(=O)C3CC3)sc2n1,0,0,0,0,0,40,61,49,0,26
COc1ccc(C2=C(Nc3cccc(O)c3)C(=O)NC2=O)cc1 [SB-390766],0,46,0,0,19,0,0,0,0,0
Cn1cc(-c2ccc3c(c2)CCN3C(=O)Cc2cc(F)cc(F)c2F)c2c(N)ncnc21 [GSK2634140],0,0,0,0,0,0,0,0,0,37
CCOc1nccc(-c2c(-c3ccc(F)cc3)ncn2C2CCNCC2)n1 [SB-249175],39,3,29,0,0,0,28,31,43,21
CC(C)(C)c1ccc(C(=O)Nc2cn3cc(-n4ccnc4)ccc3n2)cc1,0,0,3,0,0,38,5,6,0,38
Cc1ccc(O)cc1Nc1ccnc2ccc(C(C)(C)C)cc12 [GW856805],0,36,20,21,37,69,17,21,67,42
N#Cc1cnc2cc(-c3cnc(CNCCN4CCOCC4)s3)ccc2c1Nc1ccc(Oc2ccccc2)cc1 [GW664114],0,35,0,9,5,0,100,100,9,80

Compound,%Inh (MAPKAPK5) [%],%Inh (MARK1) [%],%Inh (MARK2) [%],%Inh (MARK3) [%],%Inh (MARK4) [%],%Inh (MAST1) [%],%Inh (MEK1) [%],%Inh (MEK2) [%],%Inh (MEK3) [%],%Inh (MEK4) [%]
COc1ccc(C)c(Nc2ccnc(Nc3ccc(-c4cnc[nH]4)cc3)n2)c1.Cl [GW784041],0,9,0,14,24,0,31,55,0,0
CCn1c(-c2nonc2N)nc2c(-c3ccccc3)ncc(OCCCN)c21.O=C(O)C(F)(F)F.O=C(O)C(F)(F)F [GSK260205],0,0,0,0,0,28,0,0,0,13
Cl.N#CCc1ccc(Nc2nccc(Nc3ccc(Oc4ccccc4)cc3)n2)cc1 [GW639905],0,0,0,0,0,0,2,12,0,22
Cc1nn2c(=O)cc(N3CCO[C@H](C)C3)nc2n1Cc1cccc(Cl)c1Cl [GSK2373693],0,0,0,0,0,0,0,0,10,27
CN(C)CCOc1ccc(-c2cc(-c3ccc(Cl)c(O)c3)c(-c3ccncc3)[nH]2)cc1.Cl.Cl [SB-684387],29,0,14,14,0,52,0,35,5,10
CCNc1nccc(-c2c(-c3ccc(F)cc3)ncn2C2CCN(C)CC2)n1,0,0,0,0,0,46,4,15,0,0
COc1cc(Nc2ccnc3cc(-c4ccncc4)ccc23)cc(OC)c1OC.Cl [GW494610],0,1,0,0,9,15,14,0,0,27
Cc1ccc(NC(=O)c2cccc(N3CCCCC3)c2)cc1-c1ccc(C(=O)NCC2CC2)cc1 [GSK1917008],0,0,0,20,10,0,0,0,0,8
Cl.Cl.NCC(NC(=O)c1cc(-c2cccnc2)c(-c2ccnc3[nH]ccc23)s1)c1ccccc1 (stereo not drawn) [GSK1323434],0,0,40,0,8,0,0,0,39,25
Cc1cc(-c2ccnc(Nc3cccc(C#N)c3)n2)cc(C)c1O [GSK1440913],0,0,0,0,0,0,0,0,89,40
COc1cccc(-c2nc(-c3ccccc3)[nH]c2-c2ccncc2)c1 [SB-610250],0,0,0,0,0,22,0,0,0,0
O=C(Nc1c(F)cccc1F)c1cc(C(=O)c2ccccc2F)c[nH]1 [GSK1326180],0,0,0,3,9,0,0,0,0,10
CC(=O)Nc1cn2nc(Oc3cccc(NC(=O)c4cccc(C(F)(F)F)c4)c3)ccc2n1,0,0,0,8,20,8,0,18,0,0
Cc1ccc(Nc2ccnc(Nc3ccc(C)c(F)c3)n2)cc1O.Cl [GW582868],0,0,0,0,0,28,0,0,13,28
COc1cccc(C2=C(Nc3cccc(O)c3)C(=O)NC2=O)c1 [SB-390771],0,0,0,1,8,4,0,0,0,0
O=C(Nc1n[nH]c2cc(-c3cccs3)ccc12)C1CC1 [SB-731284],4,47,21,0,35,6,47,24,51,46
Cl.O=C(Nc1ccc(Oc2ccc3[nH]c(NC(=O)c4ccco4)nc3c2)cc1)Nc1cc(C(F)(F)F)ccc1F [GW683134],0,0,0,0,6,8,0,0,0,10
CC(C)c1nc(-c2cccc(NS(=O)(=O)c3c(F)cccc3F)c2)c(-c2ccnc(Nc3ccc(N4CCOCC4)nc3)n2)s1.Cl [GSK1723980],0,0,0,0,40,0,5,35,15,98.6
COC(=O)Nc1nc2ccc(Oc3ccc(CC(=O)Nc4cc(C(F)(F)F)ccc4F)cc3)cc2[nH]1 [GW680903],0,0,100,5,0,0,0,0,0,29
Cc1cccc(Nc2nc(NCCN)ncc2C(N)=O)c1 [GSK1292139],44,0,39,7,0,0,0,9,94.9,55
CS(=O)(=O)c1cccc(CNc2nc(Nc3ccc4c(c3)CCC(=O)N4)ncc2C(F)(F)F)c1,0,35,16,56,46,0,0,58,61,56
Cc1ccc(C)c(NC(=O)Nc2ccc(C)c(-c3ccc(C(=O)Nc4ccncc4)cc3)c2)c1 [GSK1398473],0,0,0,0,3,0,0,0,0,26
